Screening data (PubChem BioAssay)
PriA SSB inh: inhibitors of Klebsiella pneumoniae PriA binding to SSB C-terminal tail, primary screen, biochemical, AlphaScreen; AlphaScreen SSBct-PriA binding, biotinylated peptide; inhibition, % at 33 µM; 430,000 compounds, 0.6% hits; AID 1272365, 2023; in the data active means inhibition mostly above about 37%, no sharp cut-off; inactive means mostly below about 20%;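 further: plate controls were negative control peptide for no effect and reference peptide for full effect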
Anthrax LF prot: Bacillus anthracis LF protease inhibitors, primary screen, biochemical, multiplex microsphere, MLPCN library. Lethal factor (Bacillus anthracis), P15917. multiplex microsphere protease cleavage assay. inhibition, % at 10 µM. 360,000 compounds, 0.12% hits; further: plate controls were buffer without enzyme for full effect and enzyme alone for no effect
BoNT-F LC inh: BoNT/F light chain protease inhibitors, primary screen, biochemical, flow cytometry, MLPCN library; AID 588497, 2011; Multiplex microsphere protease cleavage assay; inhibition, % at 10 µM; Botulinum neurotoxin type F light chain protease (Clostridium botulinum); 360,000 compounds, 0.22% hits; in the data active means inhibition above about 35%, passing the limit was not always enough; inconclusive means no clear call, values can overlap the other calls; further: plate controls were buffer without enzyme for full effect and enzyme alone for no effect
BoNT A protease: BoNT/A light chain protease inhibitors, primary screen, biochemical, flow cytometry, MLPCN library; multiplex microsphere protease substrate cleavage; inhibition, % at 10 µM; 360,000 compounds, 0.17% hits; AID 588499, 2011; further: plate controls were buffer without enzyme for full effect and enzyme alone for no effect
Bead autofluor: compound fluorescence in toxin protease inhibitor counterscreen | compound autofluorescence counterscreen, microsphere flow cytometry; stronger effect = higher value | fluorescence intensity (no concentration beside the values) | 360,000 compounds, 3.1% hits | AID 624483; in the data active means fluorescence intensity above about 16000; inconclusive means no clear call, values can overlap the other calls
* hit, by the source's call; ? = inconclusive; . = not tested or not shown; ! = repeats disagree. Only some compounds are listed: those with a hit (about 3.1% of all), similar ones and a draw of the others. Unless noted, no stated cut-off is given here; in the data, active means inhibition above about 30%; inconclusive means no clear call, values can overlap the other calls; inactive means below that.

SMILES	PriA SSB inh	Anthrax LF prot	BoNT-F LC inh	BoNT A protease	Bead autofluor
O=C(COC(=O)Cc1ccccc1)Nc1nnc(-c2ccccc2)o1	-3	-2	8	1	?
CCOC(=O)C1CCCN(C(=O)C(C)Oc2ccc(Cl)cc2Cl)C1 (stereo not drawn)	-19	1	4	?	22441*
CC(C)Oc1ccc(C2c3c(oc4ccccc4c3=O)C(=O)N2CCCN2CCOCC2)cc1 (stereo not drawn)	-3	-1	-3	?	24300*
CCN1CCN(C(c2cccs2)C(C)NC(=O)c2ccco2)CC1 (stereo not drawn)	-12	0	2	0	23437*
O=C1COc2ccc(-c3csc(=Nc4ccc(OC(F)F)cc4)n3CC3CCCO3)cc2N1 (stereo not drawn)	36	-11	4	4	18135*
CN1CC(C#N)CC1=O (stereo not drawn)	10	.	.	.	.
O=C(N/N=C\c1c(O)ccc2ccccc12)c1ccc(S(=O)(=O)N2CCCCC2)cc1	.	4	-2	32*	3033
CCOc1ccc(S(=O)(=O)n2cc(-c3ccc(F)cc3)c(N)n2)cc1	-3	1	0	2	23064*
COc1cccc(NC(=O)C2CCN(S(=O)(=O)c3ccc4c(c3)OCCO4)CC2)c1	-15	-8	-3	0	22969*
O=C(CN1C(=O)CCC1=O)Nc1nc(-c2ccccn2)cs1	51*	-4	-16	-2	5523
CO[C@@H](CNC(=O)c1ccc(F)cc1Cl)c1ccsc1	-18	.	.	.	.
O=C(NCCS(=O)(=O)NCc1ccccn1)c1ccc2c(c1)OCO2	2	.	.	.	.
CCSc1nnc(NC(=O)C(C)(C(F)(F)F)C(F)(F)F)s1	-1	-7	-2	0	16389*
CS(=O)(=O)N(CC(=O)Nc1ccccc1)Cc1ccc(Cl)cc1	-18	-4	-2	0	11059
COc1ccc(OCC(=O)NN=C2C=C(C)CC2)cc1	2	.	.	.	.
Cc1cc(S(=O)(=O)N2CCN(c3ccc4nncn4n3)CC2)ccc1F	-1	.	.	.	.
CC(C)Oc1ccc(C(=O)NNC(=O)c2cccn(Cc3ccc(F)cc3)c2=O)cc1	-7	.	.	.	.
COc1ccc(NC(=O)c2c(N)c(C(=O)c3ccc(Br)cc3)n3ccccc23)cc1OC	-8	.	.	.	.
O=C1C2CCCN2C(c2cccnc2)N1c1ccccn1 (stereo not drawn)	-3	.	.	.	.
COc1ccc(CCNC(=O)c2ccc(=O)[nH]n2)cc1OC	4	5	3	0	5644
O=C(CSc1nnnn1-c1ccccc1)NCc1cccs1	-15	1	-2	0	16730*
COC(=O)c1ccccc1NC(=O)CSc1nnc(Cc2ccc(Cl)cc2)o1	-8	-23	11	6	19277*
NC(CN1CCCC1=O)=NOC(=O)c1ccc(Cl)c(Cl)c1	-17	.	.	.	.
COc1ccc(C(=O)NN=C(C)CC(=O)Nc2cccc(C(F)(F)F)c2)cc1	-8	.	.	.	.
O=C(NC1CCCCC1)N(CCN1CCOCC1)Cc1cc2cc3c(cc2[nH]c1=O)OCCO3	-1	0	-1	1	19967*
SMILES	PriA SSB inh	Anthrax LF prot	BoNT-F LC inh	BoNT A protease	Bead autofluor
O=C1CC(c2cccc(F)c2)SC(N(c2ccccc2)c2ccccc2)=N1 (stereo not drawn)	5	-1	-2	0	23403*
Cc1c(CCO)c(=O)[nH]n1C(=O)c1ccc(F)cc1	-7	-5	-2	0	23529*
COCc1nnc(NC(=O)COc2ccc(C)cc2C(C)(C)C)s1	-8	.	.	.	.
COc1cc(OC)cc(C(=O)Nc2ccc3c(c2)CCCN3C(C)=O)c1	0	.	.	.	.
CC(C)NC(=O)CN1CCN(Cc2nc(-c3ccc(N4CCC[C@H](C)C4)nc3)no2)CC1	-9	.	.	.	.
Cn1c(-c2ccc3c(c2)OCO3)cnc1NCc1cccc(Cl)c1	21	0	9	1	9450
O=C1c2cnc3nc(SCc4ccccc4)nn3c2CC2c3ccccc3CCN12 (stereo not drawn)	9	2	9	3	22144*
N#Cc1nc(-c2cccs2)oc1NCCc1ccccc1	21	-8	0	-1	2093
Cc1cc(NS(=O)(=O)c2ccc(NC(=O)Nc3ccc4c(c3)OCO4)cc2)no1	-2	0	-2	?	16204*
CCOC(=O)c1cc2c(=O)n3ccccc3nc2n(C(C)C)c1=NC(=O)c1c(-c2ccccc2Cl)noc1C	2	26	9	39*	4242
Cc1cccc(S(=O)(=O)Nc2ccc(C(=O)N3C4C=CCC3CC4)cc2)c1 (stereo not drawn)	-11	.	.	.	.
c1nc(N2CCCC2)c2[nH]cnc2n1	-7	-1	0	?	23416*
CN(CC(=O)NC1CCC(Oc2nccnc2C#N)CC1)S(C)(=O)=O (stereo not drawn)	-4	.	.	.	.
O=S(=O)(NCc1cncc(-c2ccsc2)c1)c1cccnc1	-11	.	.	.	.
Cc1cc(-c2ccccc2)nc(N/N=C/c2ccco2)n1	.	-3	-5	-2	24412*
CCCCCNC(=O)c1ccccc1SC	-4	-2	-4	-2	16772*
O=c1[nH]c(SCC2CCCCO2)nc2ccccc12 (stereo not drawn)	-17	0	0	?	21391*
CN1CCCc2cc(CCNC(=O)NCc3ccccc3)ccc21	29	.	.	.	.
Cc1cc(CCNS(=O)(=O)c2cccc(Cl)c2)on1	-6	.	.	.	.
COc1ccccc1N1CCN(Cc2ccc(Br)s2)CC1	-1	-3	1	0	20319*
CCCNC(=O)c1c(N)n(Cc2ccc3c(c2)OCO3)c2nc3ccccc3nc12	0	-2	4	4	23041*
CC(=O)Nc1ccc(NC(=O)CSCCc2ccccn2)cc1	-6	0	3	2	19811*
O=c1c2cnn(C3CCS(=O)(=O)C3)c2ncn1Cc1c(F)cccc1Cl (stereo not drawn)	-11	.	.	.	.
Cc1ccsc1C(=O)NC(C)c1ccc2c(c1)OCO2 (stereo not drawn)	-8	-1	-3	0	22863*
O=C(/C=C/c1cccc(Cl)c1)Nc1ccncc1	-1	-3	-2	-2	21112*
SMILES	PriA SSB inh	Anthrax LF prot	BoNT-F LC inh	BoNT A protease	Bead autofluor
O=C(CSc1nnc(-c2ccccc2)n1-c1ccccc1)c1ccc[nH]1	-17	-1	-8	0	2210
COc1ccc(Cn2c(CCC(=O)NCc3ccco3)nc3cccnc32)cc1	7	-1	-2	2	22452*
Cc1cc(C)n(C2CCCCC2OC(=O)CCc2ccccc2)n1 (stereo not drawn)	-10	33*	?	?	3606
CCC(=O)N1CCc2cc(OC)c(OC)cc2C1COc1ccc(C(=O)OC)cc1 (stereo not drawn)	-6	-1	-3	-2	21370*
O=C(NCCO)c1cccc(Nc2nc(-c3ccccc3)c3cc(Cl)ccc3n2)c1	3	6	-4	1	20185*
COc1ccc2oc(=O)c(C(=O)N3CCN(c4ccccn4)CC3)cc2c1	11	.	.	.	.
Cc1ccccc1OCCCN1CCCC1	0	-21	13	?	17560*
CCOc1cc(C2C(C(=O)N3CCCCC3)=C(C)NC3=C2C(=O)CC(C)(C)C3)ccc1O (stereo not drawn)	-16	-3	-4	-1	23188*
O=C(CSc1ncnc2nc[nH]c12)N1CCN(c2ccc(Cl)cc2)CC1	9	-4	3	0	16576*
O=C(Nc1ccc(Cl)c(Cl)c1)N1CC(N2C(=O)C3CC=CCC3C2=O)C1 (stereo not drawn)	-12	.	.	.	.
Cc1ccc(-c2nnc(NC(=O)c3ccnn3C)o2)cc1C	0	.	.	.	.
